The results in this text go back to PubChem BioAssay AID463173 (ICCB-Longwood Screening Facility, Harvard Medical School, 2010).

Each structure is given as a SMILES string. About 4,300 (8.3%) of roughly 52,000 compounds were called active. The sample as a whole holds a higher share of actives than the screen did. Unmarked numbers belong to inactive results. No stated cut-off is given here; in the data, active means survival mostly below about 52% (no sharp cut-off); inactive means mostly above about 56%.

The test system of the assay is DeltatarO mutant. Briefly: S. aureus survival, RN4220 and DeltatarO strains – OD600, teichoic acid synthesis inhibitors, primary screen (AID 463173). To be noted: S. aureus RN4220 wild type/DeltatarO growth, OD600, 18 h, hits give low values, screened at 18.75 µg/mL (by protocol).
`CCN1CCN(Cc2nc3cc(NC(=O)c4cc(OC)c(OC)c(OC)c4)ccc3n2CC)CC1`: the survival is 84%.
As for `Cc1cc2nn(-c3ccccc3)nc2cc1NC(=O)Cc1ccc(Cl)cc1`, the survival is 89%.
Take `Cc1ccc(N2CCN(C(=O)c3c(C)oc4ncnc(N5CCCCC5)c34)CC2)c(C)c1`: the survival is 77%.
For the molecule `COc1ccc(OCC(O)Cn2c(=N)n(CCN3CCCCC3)c3ccccc32)cc1` (configuration not stated), the survival is 46%.
With `COc1ccc(Cl)cc1NC(=O)CCn1c(=O)c2cccn2c2ccccc21`, the survival was 42% (active).
For `COc1cccc(NC(=O)Cn2cc(S(=O)(=O)Cc3ccccc3F)c3ccccc32)c1`, the survival is 78%.
Take `Cc1ccc(C(=O)CSc2nc3cc(C(=O)NC4CCCC4)ccc3c(=O)n2CC2CCCO2)cc1` (configuration not stated): the survival was 101%.
Consider `CCCCCn1c(C(C)NC(=O)c2ccccc2)nc2ccccc21` (configuration not stated), for which the survival is 81%.
Take `Cc1[nH]c2ccc(CNS(=O)(=O)c3ccc(S(=O)(=O)N4CCOCC4)cc3)cc2c1C`: the survival was 91%.
Consider `Cc1ccc2c(c1)cc1c(=O)n(CC(=O)NCc3ccco3)nc(C)n12`, for which the survival is 84%.
Turning to `CN1CCN(C(=O)c2ccc3c(c2)N(Cc2c(F)cccc2Cl)C(=O)c2ccccc2S3)CC1`, the survival is 85%.
Regarding `CC(=O)c1cccc(Nc2cc(C)nc3nc(-c4ccccc4C)nn23)c1`, the survival was 90%.
Take `C=Cn1cccc1C(=O)O`: the survival was 83%.
With `CCCN(CCC)C(=O)Cn1c(=O)n(CCCCCC(=O)NCc2ccccc2Cl)c(=O)c2sccc21`, the survival is 81%.
Consider `CCOC(=O)c1c(NC(=O)c2cc(C(C)C)on2)sc(C)c1C`, for which the survival is 49%.
To `CCc1ccc(NC(=O)C2CCCN(S(=O)(=O)c3cccc4cccnc34)C2)cc1` (configuration not stated) belongs 58% (active).
Next, `CCOc1ccc(NC(=O)N(C)CCc2c(C)nn(C)c2C)cc1`: 74%; `COc1ccccc1CNS(=O)(=O)c1ccc2c(c1)CC(C)N2C(C)=O` (configuration not stated): 71%.
As to `Cc1ccc(CCNC(=O)C(C)n2nc(C)c3c(C)n(-c4ccc(C)cc4)nc3c2=O)cc1` (configuration not stated), the survival was 86%.
Regarding `Cc1ccc(NC(=O)C2=CC(c3cccs3)=NS(=O)(=O)N2C)cc1`, the survival is 83%.
For the molecule `Cc1cc2[nH]c(=O)c(=O)[nH]c2cc1S(=O)(=O)NCc1ccc(F)cc1`, the survival is 112%.
For the molecule `O=C(/C(=C\c1ccc(F)cc1)n1ccccc1=O)N1CCCC1`, the survival was 102%.
As for `COc1ccc(Cl)cc1NC(=O)c1sc2nc(-c3ccc(OC)c(OC)c3)ccc2c1N`, the survival is 124%.
Turning to `O=C(NCCC1=CCCCC1)C1CCN(C(=O)N2CCOc3ccccc32)CC1`, the survival was 72%.
Turning to `CCc1ccc(C(=O)c2cn(CC(=O)Nc3ccc(C)c(C)c3)c3ccccc3c2=O)cc1`, the survival is 108%.
In the case of `Nc1cc(=O)[nH]c(=S)n1-c1ccccc1`, the survival is 99%.
To `Cc1cc2c(cc1S(=O)(=O)N(C)CC(=O)Nc1ccc(C#N)cc1)OCC(=O)N2` belongs 76%; to `Cc1ccccc1C(=O)Nc1c(C)nc2ccccn2c1=O`, 37% (active); to `C=Cc1ccc(COc2ccc3oc(-c4ccccc4)c(C(=O)OCC)c3c2)cc1`, 45% (active).
`COc1ccc(NC(=O)C2=CC(c3ccc4c(c3)OCO4)=NS(=O)(=O)N2C)cc1OC`: the survival is 79%.
To `CCN(CC)S(=O)(=O)c1ccc2c(c1)N(CC(=O)NCCCN1CCN(c3ccccc3F)CC1)C(=O)CO2` belongs 77%.
Consider `Cc1ccc(NC(=O)CN2C(=O)CCSc3ccc(S(=O)(=O)N4CCCC4)cc32)cc1`, for which the survival is 86%.
In the case of `Nc1c(C(=O)NCc2ccc(Cl)cc2Cl)nnn1Cc1ccc(Br)cc1`, the survival was 45% (active).
`Cc1ccc(-c2nc(N3CCN(c4ccccc4Cl)CC3)c3ccccc3n2)cc1`: the survival was 52%.
In the case of `CCOc1ccc(OCC)c(NC(=O)C2CCN(S(=O)(=O)c3ccc(Br)s3)CC2)c1`, the survival was 80%.
With `Fc1ccc(-n2ncc3c(N4CCC(Cc5ccccc5)CC4)ncnc32)cc1`, the survival is 90%.
For `Cc1ccc(NC(=O)C2CCCN2S(=O)(=O)c2ccc3nc(-c4ccccc4)[nH]c3c2)cc1F` (configuration not stated), the survival is 71%.
Regarding `CCOC(=O)c1c(-c2ccc(C)cc2)csc1NC(=O)c1cc(=O)c2ccc(C)cc2o1`, the survival was 109%.
`O=C(NCc1ccccc1)C1CCN(c2ncnc3c2nc2n3CCCCC2)CC1`: the survival was 84%.
Next, `COc1ccc(-c2nc(C(N)=O)c3c(n2)n(-c2ccccc2OC)c(=O)n3C)c(OC)c1`: 82%; `O=C(CSc1cn(CC(=O)N2CCCCC2)c2ccccc12)NCc1ccc(F)cc1`: 70%.
For `Cc1cc(C)c(Cn2c(CCNC(=O)c3ccco3)nc3ccccc32)c(C)c1`, the survival was 59%.
As to `COc1ccccc1CNC(=O)CCNS(=O)(=O)c1ccc2c(c1)CCCC(=O)N2`, the survival was 60%.
In the case of `COc1cc(OC)c(NC(=O)C2=C(C)C(=O)OC23CCN(C(C)=O)CC3)cc1Cl`, the survival was 75%.
For `O=C(CSc1ncc2c(n1)-c1ccccc1N(Cc1ccc(Cl)cc1)S2(=O)=O)c1ccccc1`, the survival is 144%.
As to `CC1=CC(C)C(/C=N/N=C(N)N)C(C)C1` (configuration not stated), the survival was 71%.
On to `Cc1cccc(C)c1NC(=O)C(=O)NCC(c1ccc2c(c1)OCO2)N1CCN(C)CC1` (configuration not stated), for which the survival is 88%.
Turning to `CCc1nnc(SC(CC)C(=O)Nc2cc(C)ccc2C)c2cc3occc3n12` (configuration not stated), the survival is 79%.
To `CCCNC(=O)C1CCC(Cn2c(=O)c3sccc3n(CC(=O)N3CCC(C)CC3)c2=O)CC1` (configuration not stated) belongs 73%.
In the case of `COc1ccc(CNC(=O)CSc2ncc(S(=O)(=O)c3ccc(C)c(Cl)c3)c(=O)[nH]2)cc1`, the survival is 80%.
`CCOc1ccc(Nc2c(S(=O)(=O)c3ccccc3)cnc3ccc(F)cc23)cc1`: the survival was 92%.
Next, `COC(=O)COc1ccc(C2C(C(=O)OC)=C(C)NC3=C2C(=O)c2ccccc23)cc1OC` (configuration not stated): 29% (active); `Cc1ccc(S(=O)(=O)N2CCCC2C(N)=O)cc1` (configuration not stated): 59%; `CCOc1ccc(NC(=O)CCNS(=O)(=O)c2cccc3nonc23)cc1`: 70%.
As to `O=C(CSc1oc(-c2cccs2)nc1S(=O)(=O)c1ccccc1)Nc1ccc(F)cc1`, the survival is 55%.
For `S=c1oc(-c2ccccc2)nn1CNc1ccccc1`, the survival was 83%.
Consider `COc1ccc(-c2cc(C(=O)Nc3c(C)n(C)n(-c4ccccc4)c3=O)no2)cc1OC`, for which the survival is 59%.
For `Cc1ccc(S(=O)(=O)Nc2ccc3nc(-c4cccc(Cl)c4)oc3c2)cc1`, the survival was 28% (active).
As for `Cc1nnc(NC(=O)c2ccccc2)s1`, the survival was 71%.
For the molecule `COc1ccccc1NC(=O)CCN1CCC(C(N)=O)CC1`, the survival was 193%.
Consider `CC(C)(C)c1ccc(C(=O)NCC(=O)OCc2cc(=O)n3nc(C4CC4)sc3n2)cc1`, for which the survival is 85%.
Regarding `Cc1ccc(N2C(=O)CCSC23C(=O)N(Cc2ccc(F)cc2)c2ccccc23)cc1` (configuration not stated), the survival is 90%.
Take `COC(=O)c1ccc([C@@H]2Nc3c(C)cc(C)cc3[C@@H]3C=CC[C@@H]32)cc1`: the survival is 51% (active).
On to `CC(C)NC(=O)c1ccc2c(c1)nc1n2CCCCC1`, for which the survival is 91%.
For the molecule `COCCNC(=S)N1CCC(NC(=O)Nc2ccc(F)cc2)CC1`, the survival is 91%.
Turning to `COC(=O)c1cnn(-c2ccc(C(=O)Nc3ccc(OC(F)(F)F)cc3)cc2)c1N`, the survival is 25% (active).
To `CCCOc1cccc(NC(=O)c2c(-c3ccccc3Cl)noc2C)c1` belongs 37% (active); to `CCC(=O)N1CCc2cc(Br)cc(S(=O)(=O)CCC(=O)NCCc3ccc(Cl)cc3)c21`, 70%.
Regarding `O=C(Nc1ccc(C(=O)OCc2cc(=O)n3c4c(sc3n2)CCCC4)cc1)c1ccc(Cl)cc1`, the survival was 92%.
For `O=C(NCCc1ccc(Cl)cc1)c1ccc2c(c1)N(Cc1ccccc1)C(=O)CS2`, the survival is 25% (active).
In the case of `CCc1ccc(-n2c(=O)c3c(C)c(C(=O)N(C)C)sc3n(Cc3cccc(C)c3)c2=O)cc1`, the survival was 99%.
On to `Cc1cc(C)c(NC(=O)CSc2nncn3c2cc2oc(C)cc23)c(C)c1`, for which the survival was 65%.
To `Cc1cc(C)n(C(C)CC(=O)NCc2ccc(Cl)cc2)n1` (configuration not stated) belongs 69%.
As to `COc1cccc(NC(=O)C2CCCN2S(=O)(=O)c2ccc3c(c2)n(C)c(=O)c(=O)n3C)c1` (configuration not stated), the survival was 87%.
`Cc1ccc2cccc(NC(=O)C(C)Oc3ccc(Cl)cc3Cl)c2n1` (configuration not stated): the survival was -2% (active).
Regarding `CCCCN(Cc1ccccc1)C(=O)c1oc(=O)c2ccccc2c1-c1ccc(C)cc1`, the survival was 8% (active).
`CCc1cc(=O)oc2cc(C)c3c(-c4ccc(F)cc4)coc3c12`: the survival was 33% (active).
On to `COc1ccc(NC(=O)C2Cc3ccccc3N2C(=O)c2ccccc2)c(OC)c1` (configuration not stated), for which the survival was 80%.
`Cc1oc(-c2cccc(Cl)c2)nc1CN1CCC(C(=O)NCCCN2CCN(c3ccc(F)cc3)CC2)CC1`: the survival is 119%.
Take `COc1ccc(CNC(=O)Cc2c(C)c3cc4c(C)coc4c(C)c3oc2=O)cc1OC`: the survival is 67%.
With `Cc1ccc(N(CCO)S(=O)(=O)c2ccc(NC3=NS(=O)(=O)c4ccccc43)cc2)cc1`, the survival is 96%.
To `CCOc1ccc(S(=O)(=O)Nc2cc3c(C(=O)OCc4ccccc4)c(C)oc3c3ccccc23)cc1` belongs 94%.
With `CN(C)c1ccc(-c2nc(-c3cccs3)c(-c3cccs3)[nH]2)cc1`, the survival was 47% (active).
With `COc1ccc(C(=O)Nc2nc3n(n2)C(c2ccc(Cl)cc2)C=C(c2ccccc2)N3)cc1OC` (configuration not stated), the survival is 59%.
To `COCCNC(=O)CCCn1c(SCC(=O)c2ccc(Br)cc2)nc2c(sc3ccccc32)c1=O` belongs 68%; to `CCN(C(=O)c1cc2c(=O)oc3ccc(C)cc3c2s1)c1ccccc1C`, 63%; to `COc1ccc2c(CNCc3cccs3)c(C(=O)O)n(Cc3cccc(F)c3)c2c1`, 72%.
